Screening data as filed in PubChem.
This is a sample that favours compounds with a hit; in the whole collection about 2% have one here.
Mcl-1 Bim block = human Bim-Mcl-1 interaction inhibition; Q07820; Bead-based flow cytometry, Bim peptide-Mcl-1 binding; inhibition, % at 10 µM; 0.1% of 190,000 active; AID 1009; in the data active means inhibition above about 40%
Target sequence (Q07820 whole entry, looked up): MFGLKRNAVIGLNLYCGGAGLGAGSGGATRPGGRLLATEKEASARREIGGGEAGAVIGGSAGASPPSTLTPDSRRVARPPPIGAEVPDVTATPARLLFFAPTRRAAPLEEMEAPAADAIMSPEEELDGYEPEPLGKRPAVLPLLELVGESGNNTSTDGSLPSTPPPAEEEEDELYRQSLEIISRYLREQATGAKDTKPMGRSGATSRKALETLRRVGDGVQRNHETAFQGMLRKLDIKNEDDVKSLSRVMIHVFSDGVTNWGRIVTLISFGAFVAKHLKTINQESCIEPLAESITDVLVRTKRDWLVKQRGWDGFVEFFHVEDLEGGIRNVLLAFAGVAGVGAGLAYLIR
MCL1 BIM primary = inhibitors of human MCL1 binding to BIM-BH3 peptide; inhibition, % at 10.9 µM; GST-MCL1 / FITC-Bim-BH3 fluorescence polarization; 0.68% of 320,000 active;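 active means inhibition above the mean inhibition of all tested compounds plus 3 SD, set per campaign, cut at about 40% in these data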;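 further: higher means more loss of mP so more displacement of Bim peptide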
Mcl1-Noxa inh = disrupts binding of human Mcl-1 to Noxa peptide. Q07820. TR-FRET Mcl-1/Noxa peptide binding, 2 h. inhibition, % at 21.7 µM. 1.5% of 220,000 active. AID 1022;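 active means compounds that cut the protein-peptide binding signal by more than 50% relative to plate controls in a single-dose test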;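 further: His-tagged Mcl-1 with rhodamine Noxa BH3 peptide and terbium anti-His antibody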
Mcl1 Bid PPI = disrupts binding of human Mcl-1 to Bid peptide. 0.97% of 220,000 active. TR-FRET Mcl-1/Bid-Dy647 peptide binding, 1536-well. Q07820. AID 1021. inhibition, % at 21.7 µM;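 active means compounds that cut the binding signal by more than half at the single screening dose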;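 further: His-tagged Mcl-1 with europium anti-His antibody binding Bid BH3 peptide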
A number is an active result; - = inactive; . = not tested or not shown.

SMILES | Mcl-1 Bim block | MCL1 BIM primary | Mcl1-Noxa inh | Mcl1 Bid PPI
O=C(NC1CCCCC1)C(c1cccs1)N(C(=O)C(F)(F)F)c1ccccc1 (stereo unspecified) | - | - | - | -
C=C(C)C(=O)Nc1cccc(C2=NOC3(C2)C[C@@H](C(N)=O)N(C(=O)C(=C)C)C3)c1 (stereo partly specified) | . | - | 82.3 | -
O=C(NCc1cccnc1)c1cc2nc(-c3ccc4c(c3)OCO4)cc(C(F)(F)F)n2n1 | - | - | - | 83
COc1cc(NC(=O)COc2ccccc2[N+](=O)[O-])ccc1NC(=O)c1cccs1 | - | . | 57 | -
O=S(=O)(c1ccc(SCCOc2ccc(Cl)cc2)nc1)N1CCCC1 | . | - | . | .
COCCN(C(=O)COC(=O)c1ccccc1NCc1ccco1)c1c(N)n(Cc2ccccc2)c(=O)[nH]c1=O | . | - | . | .
O=C(O)CCc1ccc(-c2ccc(Br)cc2)o1 | - | - | - | -
Cc1cc(/C=N/Nc2ccc([N+](=O)[O-])cn2)c(C)n1-c1ccc(C(=O)O)cc1 | - | - | 99.4 | 65.5
Cc1ccnc(N/C=C(\C#N)c2nc(-c3cccc(Br)c3)cs2)c1 | - | - | 61 | 73
CN(C)C(CNc1ccc(S(C)(=O)=O)cc1[N+](=O)[O-])Cc1ccccc1 (stereo unspecified) | . | - | . | .
COc1ccc(NC(=O)c2sc3nc(-c4cccnc4)ccc3c2N)cc1OC | . | - | - | -
CCN(c1ccccc1)S(=O)(=O)c1ccc(F)cc1 | - | - | - | -
COc1ccc2cc3c(N)nn(C(=O)Cc4ccc(Cl)cc4)c3nc2c1 | - | - | - | 66
Cc1cccc(NC(=O)c2ccc(S(=O)(=O)N3CCC(C)CC3)cc2)n1 | . | - | . | .
CCN(c1ccc(NC(=O)c2ccc(Cl)nc2)cc1)C(C)C | - | - | 79.1 | -
O=C(Nc1nccs1)c1ccc(COc2ccc(Cl)cc2)o1 | - | - | - | -
Nc1ccc(Br)c2c1C(=O)c1ccccc1C2=O | - | 40 | - | -
O=C(OCc1cc(=O)n2c(n1)sc1ccccc12)c1ccc(O)cc1 | - | - | - | -
CCOC(=O)C(Cc1ccccc1)C(=O)Nc1cccc(C)c1 (stereo unspecified) | - | - | - | -
CNC(=S)Nc1cc(C)ccc1OC(F)F | - | - | - | 97.9
C=CCN1C(=O)/C(=C2/Sc3ccccc3N2CCCS(=O)(=O)O)SC1=S | - | - | 71.0 | -
COc1cc(/C=C2\SC(=O)N(c3cccc(Cl)c3)C2=O)cc([N+](=O)[O-])c1O | - | . | 66 | 73
O=C1NC(=Nc2ccccc2)/C(=C/c2ccco2)S1 | - | 47 | - | -
O=C(O)CCN1C(=O)/C(=C/c2ccc(-c3nc4ccccc4s3)o2)SC1=S | - | - | 104.2 | 94.2
CCc1ccc(Nc2ccc3nonc3c2[N+](=O)[O-])cc1 | . | - | . | .
SMILES | Mcl-1 Bim block | MCL1 BIM primary | Mcl1-Noxa inh | Mcl1 Bid PPI
Cc1c(C(=O)Nc2ccccc2)cn2c(nc3ccccc32)c1C#N | - | - | - | -
CCC(=O)N1CCN(c2ccc(NC(=O)COc3ccccc3Cl)cc2)CC1 | - | - | - | -
COc1cc(C(=O)OCCN2CCCCC2)ccc1O | - | - | - | -
NCCCC[C@@H]1NC(=O)[C@H](CCC(=O)O)NC(=O)c2cc([N+](=O)[O-])cc(I)c2SC[C@@H](C(=O)NCC(N)=O)NC1=O | - | - | - | -
OCCN1CCN(c2ncnc3sc4c(c23)CCCC4)CC1 | . | - | . | .
CCCN(CCC)CCNc1c(N2CCN(C(=O)OCC)CC2)c(=O)c1=O | - | - | 64 | -
Cc1ccc(N2C(=O)/C(=C/c3ccco3)SC2=S)cc1 | - | - | - | -
Cc1cc(C)c(S(=O)(=O)/N=C2/C=C(Sc3ncn[nH]3)C(=O)c3ccccc32)cc1C | - | - | 100 | 72
CCC(Cc1ccccc1)NC(=O)CSc1ccsc1[N+](=O)[O-] (stereo unspecified) | - | - | - | -
CCOc1ccc(C(Nc2cccnc2)c2cc(Cl)c3cccnc3c2O)cc1 (stereo unspecified) | - | - | 96.0 | 95.0
CCOC(=O)Cc1csc(-n2sc3ccccc3c2=O)n1 | - | - | 68 | -
COc1ccc(NC(=O)c2cccc(S(=O)(=O)NCc3ccco3)c2)c(OC)c1 | . | - | . | .
COc1ccc(CN2C(=NC(=O)C3CC3)SC3CS(=O)(=O)CC32)cc1OC (stereo unspecified) | . | - | . | .
Cc1onc(-c2c(Cl)cccc2Cl)c1C(=O)N=C(N)N1CC(C)OC(C)C1 (stereo unspecified) | . | - | - | -
Cc1ccc(C)n1-c1sccc1C(=O)O | - | . | 95 | 93
C=CCOC(=O)C1=C(C)N=c2s/c(=C3\C(=O)N(CC(=O)O)c4ccccc43)c(=O)n2C1c1ccc(OC)cc1 (stereo unspecified) | . | - | 81 | -
Cn1nnc2cc(NC(=O)Nc3cccc(C(F)(F)F)c3)ccc21 | . | - | . | .
O=C(NCCCCc1ccccc1)C1CC(c2ccccc2[N+](=O)[O-])=NO1 (stereo unspecified) | - | - | 100 | -
CC(=O)Nc1cccc(CP(=O)(c2ccccc2)c2ccccc2)c1 | . | - | - | -
Cc1ccc(C2C(C(=O)c3cc4ccccc4o3)=C(O)C(=O)N2CCN2CCOCC2)o1 (stereo unspecified) | - | - | - | 51.2
CN(C)c1ccc(N=C/C=C2\N(C)c3ccccc3C2(C)C)cc1 | - | - | 71 | -
Cc1nnc(SC(C)C(=O)NC2CCCCC2C)s1 (stereo unspecified) | . | - | . | .
N=C1/C(=C\c2coc3ccccc3c2=O)C(=O)N=C2SC(c3ccncc3)=NN12 | . | - | 61.1 | -
Cc1ccc(C(=O)CN(CCC(=O)O)C(=O)c2ccncc2)cc1 | . | - | . | .
COc1ccc(CNC(=O)CNS(=O)(=O)c2cccs2)cc1 | . | - | . | .
SMILES | Mcl-1 Bim block | MCL1 BIM primary | Mcl1-Noxa inh | Mcl1 Bid PPI
N#C/C(=C(/O)c1ccc([N+](=O)[O-])cc1)c1nc2ccccc2[nH]1 | . | - | - | -
CN1C(=S)N(c2cccnc2)C(=O)/C1=C\c1ccc(C(C)(C)C)cc1 | - | - | - | -
CCO[C@H]1OC(C(N)=O)=C[C@@H](c2ccccc2)[C@@H]1CCCO | - | - | - | 51
CCC(C)OC(=O)C1=C(C)NC2=C(C(=O)C(C(=O)OC)C(C)C2)C1c1ccc(N(C)C)cc1 (stereo unspecified) | - | - | 60 | -
CN(NC(=O)COc1ccccc1)c1ccccc1 | - | - | - | 94
CC(C(=O)Nc1cc([N+](=O)[O-])ccc1Cl)N1CCN(c2ccc(O)cc2)CC1 (stereo unspecified) | - | - | 78.0 | -
COc1ccc(/C=N/NC(=O)c2c(Br)cnn2C)c2ccccc12 | . | - | . | .
O=C(Nc1ccc(S(=O)(=O)Nc2ncccn2)cc1)C1CC(=O)N(c2ccc(Cl)cc2)C1 (stereo unspecified) | . | - | . | .
Cc1cc(NS(=O)(=O)c2ccc(Nc3nc(-c4ccc(O)cc4)cs3)cc2)no1 | - | - | 69.1 | -
Cc1ccc(C2C(C#N)=C(N)SC(N)=C2C#N)o1 | - | - | 84 | -
CCCCCCn1c(=O)[nH]c2nc3cc(N)c(C)cc3nc2c1=O | - | . | - | -
Cc1cc(C)c2sc(NC(=O)C3CC3)nc2c1 | . | - | . | .
CCN(CC)C(=O)COc1coc(CN2CCN(c3ccccc3F)CC2)cc1=O | . | - | . | .
Cc1cccc(N=C2NC(=O)/C(=C/C=C/c3ccco3)S2)c1C | - | - | 114 | 92
O=C(Nc1nccs1)C1CC(=O)N(Cc2ccco2)C1 (stereo unspecified) | - | - | - | 88
